The record followed here is PubChem BioAssay (EPA / NIEHS).

“And” between values parts separate entries of the source, which are not always exact repeats. Identical values can stand only once. A structure can be active in one record and inactive in another. The source made the active and inactive calls. How the source made its calls: active means hit-call score of the fitted dose curve at least 0.9, where 1 is the maximum; inactive means score below 0.9.

Read-out in assay [1]: Vascular cell adhesion molecule 1 (VCAM1), VCAM1 (gene 7412)
Description: BSK_4H_VCAM1: BioMAP Diversity Plus: 4H Assay for Vascular cell adhesion molecule 1 (VCAM1) Biomarker Activity (AID 2283033).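 On outcome: cell-surface VCAM-1 protein measured by ELISA.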 Particulars: primary human endothelial cells (HUVEC); actives raise or lower the signal. Put shortly:
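Endpoint derived from bidirectional fitting against DMSO controls of VCAM-1 ELISA signal in umbilical vein endothelial cells sampled at 24 h following treatment.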

Read-out in assay [2]: Interferon-gamma inducible Protein 10 (IP10), CXCL10 (gene 3627)
The assay can be described thus: BSK_BE3C_IP10: BioMAP Diversity Plus: BE3C Assay for Interferon-gamma inducible Protein 10 (IP10) Biomarker Activity (AID 2283034). Particulars: primary human bronchial epithelial cells; actives raise or lower the signal. Put shortly: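 Using primary human bronchial epithelial cultures, the assay captures IP-10 by ELISA one day (24 h) after exposure. Parallel SRB staining of total protein flags overt cytotoxicity. Fits run bidirectionally relative to DMSO.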

Read-out in assay [3]: Monokine induced gamma interferon (MIG), CXCL9 (gene 4283)
The assay can be described thus: BSK_BE3C_MIG: BioMAP Diversity Plus: BE3C Assay for Monokine induced gamma interferon (MIG) Biomarker Activity (AID 2283035). The note with it: primary human bronchial epithelial cells; actives raise or lower the signal. Put shortly: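 ELISA read-out of MIG in human lung bronchial epithelial primary cultures, 24 h post-dosing. Bidirectional curve fit vs DMSO baseline.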

Read-out in assay [4]: Transforming growth factor beta 1 (TGFb1), TGFB1 (gene 7040)
The assay can be described thus: BSK_BE3C_TGFb1: BioMAP Diversity Plus: BE3C Assay for Transforming growth factor beta 1 (TGFb1) Biomarker Activity (AID 2283036;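 on outcome: TGF-b1 protein level measured by ELISA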). The note with it: primary human bronchial epithelial cells; actives raise or lower the signal. Put shortly: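 In this human primary bronchial epithelial system, an ELISA quantified TGF-b1 one day after dosing. Endpoint changes in either direction were fitted relative to DMSO.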

Read-out in assay [5]: Plasminogen activator inhibitor-1 (PAI1), SERPINE1 (gene 5054)
Description: BSK_BE3C_PAI1: BioMAP Diversity Plus: BE3C Assay for Plasminogen activator inhibitor-1 (PAI1) Biomarker Activity (AID 2283037). The note with it: primary human bronchial epithelial cells; actives raise or lower the signal. Put shortly: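 PAI-1 biomarker levels in treated human bronchial epithelial cells are determined by ELISA at 24 h. Both increases and decreases relative to DMSO are fitted.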

Read-out in assay [6]: urokinase plasminogen activator (uPA), PLAU (gene 5328)
The assay can be described thus: BSK_BE3C_uPA: BioMAP Diversity Plus: BE3C Assay for urokinase plasminogen activator (uPA) Biomarker Activity (AID 2283038).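 On outcome: uPA protein level quantified by ELISA in cell cultures; uPA read one day after compound addition.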 Particulars: primary human bronchial epithelial cells; actives raise or lower the signal. Put shortly:
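Measured by ELISA: uPA from human primary bronchial epithelial cells 24 h after chemical treatment. Values derive from bidirectional curve fitting with DMSO serving as negative control. Total protein by SRB staining in parallel wells flagged overt cytotoxicity.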

Read-out in assay [7]: Urokinase-type plasminogen activator receptor (uPAR), PLAUR (gene 5329)
Description: BSK_BE3C_uPAR: BioMAP Diversity Plus: BE3C Assay for Urokinase-type plasminogen activator receptor (uPAR) Biomarker Activity (AID 2283039).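 On outcome: uPAR protein level measured by ELISA on the cells; cells exposed to compound for one day before measurement.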 The note with it: primary human bronchial epithelial cells; actives raise or lower the signal. Put shortly: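 A uPAR ELISA serves as the readout, taken 24 h after treating primary human bronchial epithelial cells. Responses in either direction are fitted against DMSO, which defines baseline activity.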

Read-out in assay [8]: Interleukin-6 (IL6), IL6 (gene 3569)
The assay can be described thus: BSK_CASM3C_IL6: BioMAP Diversity Plus: CASM3C Assay for Interleukin-6 (IL6) Biomarker Activity for (AID 2283040). The note with it: primary human coronary artery smooth muscle cells; actives raise or lower the signal.

Read-out in assay [9]: Tissue plasminogen activator (tPA), PLAT (gene 5327)
The assay can be described thus: BSK_BE3C_tPA: BioMAP Diversity Plus: BE3C Assay for Tissue plasminogen activator (tPA) Biomarker Activity (AID 2283041).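 On outcome: tPA level quantified by ELISA one day after compound addition.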 Particulars: primary human bronchial epithelial cells; actives raise or lower the signal. The essentials: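 Bidirectional curve fitting relative to DMSO defined activity, with tPA detected by ELISA in chemically treated human bronchial epithelial primary cells at 24 hours.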

Read-out in assay [10]: Interleukin-8 (IL8), CXCL8 (gene 3576)
Description: BSK_CASM3C_IL8: BioMAP Diversity Plus: CASM3C Assay for Interleukin-8 (IL8) Biomarker Activity (AID 2283042).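 Further: IL-8 protein level quantified by ELISA.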 The note with it: primary human coronary artery smooth muscle cells; actives raise or lower the signal.

Turning to `Cc1c(-c2cccnc2)c2ccccc2n1CCCCC(=O)O`, the result in [1], in assay [2], in assay [3], in assay [4], in assay [5] and in [6] was inactive. The outcome in assay [7], in [8], in assay [9] and in assay [10] was inactive.

What is called AC50 is the concentration at which the activity in the assay is half-maximal. For `O=C(O)c1cccc(N(Cc2cccnc2)c2ccc(OC(F)F)c(OC(F)F)c2)c1`, the outcome in assay [1], in assay [3], in assay [4], in assay [6], in assay [7] and in assay [8] was inactive. For the same molecule, the result in [9] and in [10] was inactive. In addition, the AC50 in assay [2] was 32.8 µM (active); in [5], 31.3 µM (active).

Turning to `CC1=CC(=O)CC(C)(C)C1`, the outcome in assay [1], in assay [2], in assay [3], in assay [4], in [5] and in assay [6] was inactive. For the same molecule, the result in assay [7], in [8], in assay [9] and in assay [10] was inactive.

Regarding `Cc1ccc(N)cc1O`, the result in [1], in assay [2], in assay [3], in [4], in assay [5] and in [6] was inactive. Besides, the outcome in assay [7], in [8], in [9] and in [10] was inactive.

Consider `O=C(CCCCCCCCc1cccnc1)N1CCC(C=C(c2ccccc2)c2ccccc2)CC1`, for which the AC50 is 12.7 µM (active) in [1]; 24.5 µM (active) in assay [2]; 27.9 µM (active) in assay [3]; 23.7 µM (active) in assay [4]; 19.3 µM (active) in assay [5]; 24.7 µM (active) in [6]. Also, the AC50 is 17.9 µM (active) in [7], 19.5 µM (active) in assay [9] and 38.3 µM (active) in assay [10]. In assay [8], the result was inactive.

In the case of `On1ccccc1=S`, the AC50 in assay [1] was 14.8 µM (active); in assay [2], 3.8 µM (active); in [3], 5.25 µM (active); in [4], 5.47 µM (active); in assay [5] it was 3.45 µM (active); in assay [6] it was 5.4 µM (active). Besides, the AC50 in assay [7] is 9.61 µM (active); in assay [8] it was 32.2 µM (active); in assay [9] it was 3.55 µM (active). The outcome in [10] was inactive.

For `Cn1cnc([N+](=O)[O-])c1Sc1ncnc2nc[nH]c12`, the AC50 was 8.19 µM (active) and 9.52 µM (active) in assay [1]; 6.7 µM (active) in assay [9]. Also, the result in assay [1], in assay [2], in [3], in assay [4], in [5] and in assay [6] was inactive. Moreover, the outcome in assay [7], in assay [8], in assay [9] and in assay [10] was inactive.

Consider `Oc1ccc2c(c1)-c1ccccc1C2`, for which the outcome in assay [1], in [2], in assay [3], in assay [4], in [5] and in [6] was inactive. For the same molecule, the outcome in assay [7], in assay [8], in [9] and in [10] was inactive.

As for `O=P(OC(CCl)CCl)(OC(CCl)CCl)OC(CCl)CCl`, the outcome in assay [1], in assay [2], in [3], in [4], in assay [5] and in [6] was inactive. The outcome in assay [7], in [8], in [9] and in assay [10] was inactive.

Consider `COCCOc1cc2cc(C(=O)NC3CCN(C(C)C)CC3)n(CC(=O)Nc3ccc(Cl)cn3)c2cn1`, for which the outcome in [1], in assay [2], in [3], in assay [4], in [5] and in assay [6] was inactive. The outcome in [7], in assay [8], in assay [9] and in assay [10] was inactive.

`C1=CCCC=CCCC=CCC1`: the result in assay [1], in assay [2], in assay [3], in assay [4], in assay [5] and in assay [6] was inactive. Besides, the outcome in assay [7], in assay [8], in [9] and in assay [10] was inactive.

For `CC(C)CCCCCCOC(=O)c1ccc(C(=O)OCCCCCCC(C)C)c(C(=O)OCCCCCCC(C)C)c1`, the result in assay [1], in assay [2], in [3], in assay [4], in [5] and in [6] was inactive. Moreover, the result in [7], in assay [8], in assay [9] and in assay [10] was inactive.

In the case of `CC(C)(O)c1coc(S(=O)(=O)NC(=O)Nc2c3c(cc4c2CCC4)CCC3)c1`, the outcome in [1], in [2], in assay [3], in assay [4], in assay [5] and in assay [6] was inactive. Moreover, the result in assay [7], in assay [8], in assay [9] and in [10] was inactive.

Turning to `NC(=O)NO`, the outcome in assay [1], in assay [2], in assay [3], in assay [4], in assay [5] and in assay [6] was inactive. For the same molecule, the outcome in assay [7], in assay [8], in assay [9] and in [10] was inactive.

`CC(C)=CCC/C(C)=C/CO`: the result in assay [1], in assay [2], in assay [3], in assay [4], in assay [5] and in assay [6] was inactive. Moreover, the result in assay [7], in assay [8], in assay [9] and in assay [10] was inactive.

On to `CC(C)CCCCCCCOC(=O)CCCCC(=O)OCCCCCCCC(C)C`, for which the outcome in [1], in [2], in [3], in [4], in assay [5] and in assay [6] was inactive. The result in assay [7], in assay [8], in [9] and in assay [10] was inactive.

As to `COC(=O)c1ccccc1O`, the result in assay [1], in assay [2], in assay [3], in assay [4], in [5] and in [6] was inactive. Besides, the outcome in [7], in assay [8], in assay [9] and in [10] was inactive.

For the molecule `O=c1n(CC2CO2)c(=O)n(CC2CO2)c(=O)n1CC1CO1` (configuration not stated), the half-maximal activity concentration (AC50) in assay [1] was 23.4 µM (active). Moreover, the result in assay [2], in [3], in assay [4], in [5], in [6] and in assay [7] was inactive. In addition, the outcome in assay [8], in assay [9] and in assay [10] was inactive.

For the molecule `O=C(O)c1cccc(Oc2ccccc2)c1`, the outcome in assay [1], in assay [2], in assay [3], in assay [4], in assay [5] and in assay [6] was inactive. The outcome in [7], in assay [8], in [9] and in assay [10] was inactive.

For the molecule `CC(=O)c1ccc2c(c1)[C@H](NC(=O)c1ccc(F)cc1)[C@@H](O)C(C)(C)O2`, the outcome in [1], in assay [2], in assay [3], in assay [4], in [5] and in assay [6] was inactive. Also, the outcome in assay [7], in assay [8], in assay [9] and in assay [10] was inactive.

Consider `COc1ccc(-n2nc(C(F)F)cc2-c2ccc(S(C)=O)cc2)cc1` (configuration not stated), for which the outcome in assay [1], in assay [2], in assay [3], in [4], in [5] and in assay [6] was inactive. In addition, the result in [7], in assay [8], in assay [9] and in assay [10] was inactive.

Turning to `COCCOCCOCCOC`, the outcome in assay [1], in [2], in assay [3], in assay [4], in assay [5] and in assay [6] was inactive. Besides, the result in assay [7], in [8], in [9] and in assay [10] was inactive.
